High-throughput results (PubChem BioAssay)
VACV mCherry inh: inhibitors of vaccinia virus infection (mCherry reporter signal); Vaccinia virus mCherry reporter infection, fluorescence; Potency, µM (top dose mostly 36.5 µM), inactives show top-dose activity change, negative = inhibition, actives largely listed as inhibitors; AID 720579; hit rate 0.63% among 310,000; calls by dose curve; tested in A549 cells; also: nearly all actives have a fitted effect of over 35% in size
HCV inhibitor: HCV inhibition | Huh7.5.1 HCVcc-Cre infection, luciferase reporter, 44 h | Potency, µM (highest dose often 41.8 µM), for the others: at the top dose activity change, negative = inhibition, actives largely listed as inhibitors | hit rate 3.4% among 340,000 | AID 651820; active = well fitted inhibition curve with a large enough effect; inconclusive = small, poorly fitted or top-dose-only effect, or another doubt; inactive = no such curve, though single readings can be large or run the other way
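1,000 cells/well; 4 h culture; + compound; + HCVcc-Cre (~0.5 moi); 44 h; luciferase substrate, RT 15 min; read 15 sec.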
Lassa entry inh: inhibitors of Lassa virus binding or cell entry. Lassa virus pseudotype entry inhibition, cell reporter. Potency, µM (series often up to 37.9 µM), without a hit: at the top dose activity change, negative = inhibition, hits mostly inhibitors. hit rate 1.2% among 300,000; calls by dose curve; tested in HEK293 cells; also: nearly all actives have a fitted effect of over 50% in size
Vaccinia Venus: inhibitors of vaccinia virus (Venus reporter) | Vaccinia virus Venus reporter expression, fluorescence | Potency, µM (top dose mostly 36.5 µM), for the others: at the top dose activity change, negative = inhibition, hits mostly inhibitors | hit rate 0.46% among 330,000; calls by dose curve; tested in A549 cells; also: nearly all actives have a fitted effect of over 30% in size
Marburg entry inh: inhibitors of Marburg virus binding or cell entry; Marburg virus pseudotyped entry inhibition, cell reporter; Potency, µM (highest dose often 37.8 µM), for inactives: at the top dose activity change, negative = inhibition, actives largely listed as inhibitors; hit rate 1.8% among 300,000; AID 540276; calls by dose curve; tested in HEK293 cells
* hit, by the source's call; i = inactive; ? = inconclusive; . = no result shown; [ ] = dose if it differs, or a comment. In the library only some 4.6% were active in any assay of this set; here they are far more common. % is scaled to controls: 0 for no effect and ±100 for the full control effect; potency is read from the fitted curve at half-maximal effect.

SMILES | VACV mCherry inh | HCV inhibitor | Lassa entry inh | Vaccinia Venus | Marburg entry inh
Cc1ccc(OCCCCN2CCC(C)CC2)c(Br)c1 | i | ? | ? | -14.7% | 14.6µM*
O=C(c1cc(COc2cccc(C(F)(F)F)c2)on1)N1CCC(Oc2cccnc2)CC1 | . | 11.2µM* | . | . | .
Clc1cccc(N2CCN(CCCN3CCN(c4ccccc4)CC3)CC2)c1 | ? | 11.2µM* | ? | -8.3% | ?
CCc1ccc(NC(=O)[C@H](Cc2c[nH]c3ccccc23)NC(=O)[C@@H]2Cc3ccccc3CN2)cc1 | 5.01µM* | 3.55µM* | . | 11.5% | .
COc1ccc2c(C)cc(SCC(=O)NC3CCCC3)nc2c1 | . | -15.0% | . | . | .
CCCCN(CC)C(=O)CCCn1c(=O)c2cccn2c2ccccc21 | -6.3% | . | -23.8%[46.1 µM] | -8.7% | .
O=C(CCCn1c(=O)[nH]c2cc(Cl)ccc2c1=O)NCCCN1CCCC1 | . | 12.4% | 21.7% | -8.1% | 11.1%[46.1 µM]
COc1ccc2c(c1)c(CCN1CCOCC1)c(C)n2C(=O)c1cccc(Cl)c1Cl | . | . | 23.1µM* | . | ?
CN1CCN(C2CCN(c3ccc(Nc4nnc(Cl)c(Nc5ccccc5S(C)(=O)=O)n4)c(OC(CF)CF)c3)CC2)CC1 | ? | 11.2µM* | . | ? | .
CCOc1ccc(Br)cc1C(=O)N/N=C/c1cccc(C)n1 | . | 13.8% | . | . | .
CCN(CC)S(=O)(=O)c1cccc(NC(=O)COc2ccc(C#N)cc2OC)c1 | -26.1% | ? | -0.5% | -21.0% | -5.8%
CSc1ccc2c(c1)N(CCC1CCCCN1C)c1ccccc1S2 (stereo not drawn) | -23.1% | ? | 5.17µM* | ? | 10.3µM*
CC(C)(Oc1ccc(Cl)cc1)C(=O)Nc1cccnc1 | -14.9% | -0.1% | 10.1% | -11.9% | -11.2%
CS(=O)(=O)c1ccc(-c2cccc3c2OC(CNC(=O)c2ccnc(Cl)c2)C3)cc1 (stereo not drawn) | -4.7% | . | . | 0.0% | .
Nc1c(C(=O)c2ccccc2)sc2nsc(SCCN3CCCC3)c12 | -51.6% | ? | 6.31µM* | ? | ?
CCN(CC)CCOc1ccc(Br)cc1 | i | ? | 0.8% | -6.2% | 3.0%
CNc1ccccc1C(C)(C)c1cc(-c2cccc([N+](=O)[O-])c2)no1 | ? | -27.6% | ? | -3.6% | 4.47µM*
CN(C)C(CNc1ccc(S(C)(=O)=O)cc1[N+](=O)[O-])c1ccccc1 (stereo not drawn) | -1.2% | 8.0% | ? | -24.3% | ?
COc1ccc(NC(=O)[C@@H]2CC=C[C@@H]3CCN(Cc4ccc(Cl)c(Cl)c4)C(=O)[C@@H]32)cc1 | -7.0% | 0.562µM* | . | ? | .
CC1(C)CC(=O)C=C(c2ccc(F)cc2OCc2ccccc2)C1 | -0.5% | 20µM* | . | -19.3% | .
Cc1ccc(C(=O)OCC(=O)Nc2nc(-c3ccccc3)cs2)cc1NC(=O)c1ccco1 | ? | 11.2µM* | ? | ? | ?
COc1cc(CN2CCC3(CCC(CNC(=O)c4ccco4)O3)CC2)cc(OC)c1 (stereo not drawn) | -14.2% | . | . | -13.9% | .
N[C@@H](CCC(=O)N[C@@H](CSN=O)C(=O)NCC(=O)O)C(=O)O | -1.9% | 19.0% | . | -7.3% | .
CN(C(=O)c1cccc(NC(=O)Cc2ccc([N+](=O)[O-])cc2)c1)C1CCCCC1 | ? | 3.16µM* | . | ? | .
Cc1nn(-c2ccccc2)c(N)c1Sc1ccccc1[N+](=O)[O-] | -17.2% | ? | 6.31µM* | -20.2% | ?
SMILES | VACV mCherry inh | HCV inhibitor | Lassa entry inh | Vaccinia Venus | Marburg entry inh
O=C1NC2c3c(Cl)sc(Cl)c3C(=O)C2O1 (stereo not drawn) | -14.6% | ? | 3.4% | -6.5% | ?
COc1ccc(/C=C2\SC(=S)N(CCC(=O)Nc3ccccc3C(=O)O)C2=O)cc1 | -8.0% | 24.6% | -10.6%[46.1 µM] | -2.6% | 5.1%[46.1 µM]
C[C@@H]1[C@H](c2ccccc2)OCCS(=O)(=O)N1Cc1cccc(Cl)c1 | i | . | . | -11.1% | .
CC(=NNC(=S)N1CCN(c2ccccn2)CC1)c1nccs1 | 2.82µM* | 1.26µM* | ? | ? | ?
O=C(N/N=C/c1ccccc1Cl)c1[nH]c2ccc(Br)cc2c1-c1ccccc1 | ? | 3.98µM* | ? | i | 2.51µM*
Cc1cccc(OCC(=O)Nc2cc(-c3nc4cc(Cl)ccc4o3)ccc2C)c1 | -13.4% | . | . | ? | .
CC(C)=CCC/C(C)=C/CO/N=C1\C[C@@H](O)[C@@H](O)[C@@H]2[C@@H]3C(=O)N(C[C@@H]4CCCO4)C(=O)[C@@H]3CC[C@@H]12 | . | . | . | . | 21.6%[14.2 µM]
CCN1CCC(N(Cc2cccc(OC)c2)C(=O)Nc2ccc(C)cc2Cl)CC1 | -5.4% | . | -20.3%[46.1 µM] | -10.1% | .
Cn1cnc([N+](=O)[O-])c1S(=O)(=O)c1cccc(Cl)c1 | . | ? | -17.8% | . | -30.7%
COc1cccc(C(=O)Nc2ccc(Cl)c(-c3nc4ccccc4[nH]3)c2)c1 | -22.3% | . | ? | ? | ?
Cc1oc(-c2cccc(Br)c2)nc1CN1CCC(C(=O)NCc2ccccc2)CC1 | -21.8% | . | -2.5%[46.1 µM] | -15.4% | .
O=C(N/N=C/c1ccc([N+](=O)[O-])o1)c1cc(-c2ccc(-c3ccccc3)cc2)nc2ccccc12 | ? | -52.3% | ? | -2.6% | ?
Cc1nc(-c2ccc(NC(=O)c3ccco3)cc2)cs1 | . | -21.7% | . | . | .
CCN1CCN(CCCNC(=O)c2ccc3c(=O)n(CCc4ccccc4)c(=O)[nH]c3c2)CC1 | 6.1% | 10µM* | . | -3.0% | ?
CC(=O)c1ccccc1OCC(O)CN1CCN(CCN2C(=O)c3cccc4cccc(c34)C2=O)CC1 (stereo not drawn) | -20.6% | 10µM* | ? | ? | ?
CC(=O)c1ccccc1OCc1ccc(S(=O)(=O)Cc2ccccc2)cc1 | . | 10µM* | . | . | .
O=C(Cc1ccc(NC(=O)C2CCCN(C(=O)CCc3ccccc3)C2)cc1)Nc1cccc(C(=O)N2CCCCC2)c1 (stereo not drawn) | -21.9% | 7.94µM* | . | ? | .
COc1cccc(-c2nc3ccccc3s2)c1O | -20.6% | ? | ? | -18.3% | ?
Cc1cc(SCC(=O)c2ccc(O)c(O)c2)n2nc(C)c(-c3ccccc3)c2n1 | 11.2µM* | 11.2µM* | . | -28.8% | .
CN(C)c1ccc(/C=C/c2ccnc3ccccc23)c(N)c1 | -24.1% | . | . | -14.2% | .
Cn1cnnc1Sc1nc([N+](=O)[O-])nn1C | . | 2.2% | . | . | .
COc1ccc(CC(N)c2csc(Nc3ncccn3)n2)cc1 (stereo not drawn) | 12.6µM* | . | . | ? | .
Cc1onc(-c2c(F)cccc2Cl)c1-c1nnc(-c2ccc(C(F)(F)F)cc2)o1 | ? | -41.6% | ? | 17.3% | ?
Clc1cccc(N2CCN(c3nc4ccccc4c4nc(-c5cccnc5)nn34)CC2)c1 | -8.4% | . | . | 4.4% | 2.6%[46.1 µM]
COc1ccccc1C1=NNC(=Nc2cccc(S(=O)(=O)N(C)C)c2)SC1 | ? | 12.6µM* | ? | -13.3% | 7.08µM*
